The text below walks through data of PubChem BioAssay AID2685 (National Center for Advancing Translational Sciences (NCATS), 2010).

Out of some 320,000 compounds screened, about 2,100 (0.66%) were called active. About 53% were inconclusive and are not listed. Calls follow the shape of the dose curve; as a rule, active = well fitted inhibition curve with a large enough effect in the signal ratio, with a control signal flat (not every such curve was filed as active); inconclusive = small, poorly fitted or top-dose-only effect, or effect the other way, or a change in a side signal; inactive = flat fitted curve, though single readings scatter; the % refers to the signal ratio. This excerpt belongs to a sample that is enriched for actives.
Potency is read from the fitted curve at half-maximal effect.

A short description of this test: qHTS Assay for Lipid Storage Modulators in Drosophila S3 Cells.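 As to cell number change: cells counted by Cell Tracker Red CMTPX staining in the red channel.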 The conditions noted are these: BODIPY lipid droplet fluorescence, 18-24 h, cells fed with added oleic acid; cell number change: measured here: cell count max response; series mostly up to 46.1 µM. A digest of the protocol:
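Drosophila S3 cells loaded with oleic acid (400 uM, as added) and compounds at several concentrations; lipid droplets imaged by 488-nm laser-scanning cytometry, 500–530 nm intensity and object ratio to cell channel. Percent activity normalized to 20 uM Triacsin C.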
As for `Cc1cccc(N2CCN(C(=O)C(NS(=O)(=O)c3cccs3)c3ccccc3)CC2)c1C` (configuration not stated), the Potency entry was “inactive” and the cell number change was -2.06%. For `COCC(=O)Nc1ccc(C(C)C)cc1`, the Potency result was “inactive” and the cell number change came out at 24.3%.

Turning to `O=C(Nc1ccc2ccccc2c1)c1ccc(Cl)cc1Cl`, the Potency result was “inactive” and the cell number change stood at -1.02%.

As for `CC1CC(C)CN(S(=O)(=O)c2ccc3c(c2)C(C)(C)C(=O)N3C)C1` (configuration not stated), the Potency result was “inactive” and the cell number change was 26.4%. In the case of `COc1ccc(OC)c(CNC(=O)C(C)n2nc(C)c3c(C)n(-c4ccccc4)nc3c2=O)c1` (configuration not stated), the Potency entry was “inactive” and the cell number change was -28%. In the same order, the values of `CCCn1c(-c2cccc(F)c2)nc2c1c(=O)[nH]c(=O)n2Cc1ccccc1` are “inactive” and 13.3%. The corresponding values for `Cc1ccc2c(COC(=O)c3ccccc3Br)cc(=O)oc2c1` are “inactive” and 8.73%.

For the compound `O=C(/C=C/c1cccc([N+](=O)[O-])c1)NCCN1C(=O)S/C(=C\c2ccc(F)cc2)C1=O`, the Potency entry was “inactive” and the cell number change stood at 13.9%. The corresponding values for `O=C(CCCCCNC(=O)c1ccccc1)N/N=C/c1ccccc1O` are 9.2 µM (active) and -19.4%. As to `CC12COC3(C(=O)Nc4nccs4)CC1CCC32C` (configuration not stated), the Potency entry is “inactive” and the cell number change was 20.9%. As for `CN(c1ccccc1)C(c1ccc(F)cc1)c1nnnn1CC1CCCO1` (configuration not stated), the Potency entry is “inactive”. On the same count and under the same terms, to `Cc1ccc(CSCCNC(=O)CSCc2ccc([N+](=O)[O-])cc2)cc1` belongs “inactive”. Consider `C/C(=N\NC(=O)c1ccc(C)cc1)c1c(C)[nH]n(-c2ccccc2)c1=O`, for which the Potency is 9.2 µM (active) and the cell number change is -9.89%.

As for `O=C(NCCN1CCN(C(=O)c2cccc([N+](=O)[O-])c2)CC1)C(=O)NCc1ccc(Cl)cc1`, the Potency was 6.51 µM (active) and the cell number change was -18.5%.

In the case of `CNc1oc(-c2ccc(F)cc2)nc1S(=O)(=O)c1ccccc1`, the Potency entry was “inactive” and the cell number change was 11.1%. The corresponding values for `COc1ccccc1NS(=O)(=O)c1ccc2oc(=S)[nH]c2c1` are “inactive” and 9.13%. For the compound `CCCCc1c(O)nc(SCC(=O)c2ccccc2)n(-c2ccccc2OC)c1=O`, the Potency result is “inactive” and the cell number change worked out at 11.3%. The corresponding values for `CN1CCN(NC(=O)c2cc(S(=O)(=O)Nc3ccc(Cl)cc3)ccc2Cl)CC1` are “inactive” and 18.2%. In the same order, the values of `Cc1nc2cc(NC(=O)Nc3cccc4ccccc34)ccc2n1C` are “inactive” and 19.9%. In the same order, the values of `CCN1C(=O)/C(=C\c2ccc(-c3cccc(C(=O)OC)c3)o2)SC1=Nc1ccc(C(=O)O)cc1` are 6.51 µM (active) and -21.2%. Take `COc1ccc(-c2nc(SCC(=O)NC3CCCCC3)n[nH]2)cc1`: the Potency entry was “inactive” and the cell number change is -21.7%.

On to `CC1(C)C2CCC(C2)C1(C)NC(=O)CNC1CCCCC1` (configuration not stated), for which the Potency entry was “inactive”.

With `COC(=O)N1[C@H](Cc2ccccc2)C=C[C@]1(C)C(=O)O`, the Potency entry was “inactive” and the cell number change turned out to be -7.24%. Take `COc1ccc(/C=C2/N=C(SC3CCOC3=O)N(c3cccc(OC)c3)C2=O)cc1` (configuration not stated): the Potency entry is “inactive” and the cell number change was -7.72%. Turning to `COc1ccc(NC(=O)N2CCCC(C(=O)NC(C)C)C2)cc1` (configuration not stated), the Potency result is “inactive” and the cell number change is 10.2%.
